Records with an inconclusive call do not appear. Active and inactive are the calls of the source. How the source made its calls: active means hit-call score of the fitted dose curve at least 0.9, where 1 is the maximum; inconclusive means response in the unintended direction; inactive means score below 0.9.

The nature of test [1]: Tanguay_ZF_120hpf_MORT_legacy: (Legacy) Oregon State University Tanguay Lab 120 Hour Post-fertilization zebrafish Assay for Mortality (AID 2283633). The gist of the method: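 Dechorionated Tropical 5D wild-type zebrafish embryos, one per well from 6 hpf, static exposure in 0.64% DMSO at 28C until 120 hpf. Mortality scored as binary by brightfield microscopy at 24 and 120 hpf.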

The nature of test [2]: Tanguay_ZF_120hpf_YSE_legacy: (Legacy) Oregon State University Tanguay Lab 120 Hour Post-fertilization zebrafish Assay for Yolk Sac Edema (AID 2283634). The gist of the method: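 Dechorionated Tropical 5D wild-type zebrafish embryos were exposed statically, one per well, from 6 to 120 hpf at 28C in 0.64% DMSO. Yolk sac edema was scored present/absent by brightfield at 120 hpf, and dead embryos were excluded.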

A short description of test [3]: Tanguay_ZF_120hpf_AXIS_legacy: (Legacy) Oregon State University Tanguay Lab 120 Hour Post-fertilization zebrafish Assay for Body Axis Malformation (AID 2283635).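 Further: potency for an increased fraction of larvae scored with body axis malformation.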 The gist of the method: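 Dechorionated wild-type Tropical 5D zebrafish embryos, one per well, statically exposed from 6 hpf to 120 hpf at 28C in 0.64% DMSO final. Body axis malformation scored present/absent by brightfield microscopy at 120 hpf; dead embryos excluded.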

Test [4] is described as follows: Tanguay_ZF_120hpf_EYE_legacy: (Legacy) Oregon State University Tanguay Lab 120 Hour Post-fertilization zebrafish Assay for Eye Malformation (AID 2283636). The method, boiled down:
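Read-out is binary presence or absence of eye malformation, scored by brightfield microscopy at 120 hpf. Single larvae were exposed from 6 hpf in embryo medium containing 0.64% DMSO, with DMSO as baseline.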

Test [5] in a line: Tanguay_ZF_120hpf_SNOU_legacy: (Legacy) Oregon State University Tanguay Lab 120 Hour Post-fertilization zebrafish Assay for Snout Malformation (AID 2283637). The gist of the method: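 Snout malformation read as a yes/no call on brightfield images of 120 hpf larvae (Tropical 5D strain). Static exposure began at 6 hpf on dechorionated embryos in 0.64% DMSO, with gain of signal analysed versus DMSO controls.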

Test [6] can be described thus: Tanguay_ZF_120hpf_JAW_legacy: (Legacy) Oregon State University Tanguay Lab 120 Hour Post-fertilization zebrafish Assay for Jaw Malformation (AID 2283638). The method, boiled down: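 Dechorionated Tropical 5D wild-type zebrafish embryos, one per well, exposed statically from 6 hpf to 120 hpf at 28C in 0.64% DMSO. Jaw malformation was scored by brightfield microscopy as present or absent. It was not scored in dead embryos.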

A short description of test [7]: Tanguay_ZF_120hpf_OTIC_legacy: (Legacy) Oregon State University Tanguay Lab 120 Hour Post-fertilization zebrafish Assay for Otic Vesicle Malformation (AID 2283639). Here is the method:
Tanguay_ZF_120hpf_legacy is a whole embryo, multiplexed endpoint assay using zebrafish larvae exposed for 120 hours post fertilization on a 96-well plate.Tanguay_ZF_120hpf_OTIC_legacy is one of one assay component(s) measured or calculated from the Tanguay_ZF_120hpf_legacy assay. It is designed to make measurements of zebrafish development as detected with brightfield microscopy of developing zebrafish embryos.Data from the assay component Tanguay_ZF_120hpf_OTIC_legacy was analyzed into 1 assay endpoints. This assay endpoint, Tanguay_ZF_120hpf_OTIC_legacy, was analyzed in the positive analysis fitting direction relative to DMSO as the negative control and baseline of activity. […]
Zebrafish husbandry: Tropical 5D wild-type adult zebrafish were housed in at an approximate density of 1000 per 100 gallon tank at the Sinnhuber Aquatic Research Laboratory, Oregon State University, Corvallis, OR. […] At 24 hpf, embryos were assessed for photomotor response using a custom photomotor response analysis tool (PRAT) and for developmental toxicity endpoints (MO24: mortality at 24 hpf, DP: developmental progression, SM: spontaneous movement, and NC: notochord distortion). At 120 hpf, locomotor activity was measured using Viewpoint Zebralab and assessed for 18 endpoints. […] If mortality occurred for an embryo (at either 24 or 120 hpf), the non-mortality endpoints were not measured.

Test [8] can be described thus: Tanguay_ZF_120hpf_PE_legacy: (Legacy) Oregon State University Tanguay Lab 120 Hour Post-fertilization zebrafish Assay for Pericardial Edema (AID 2283640). The method, boiled down: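 Tropical 5D wild-type zebrafish embryos were statically exposed until 120 hpf at 28C, with 0.64% DMSO final. Pericardial edema was scored by brightfield as present or absent; endpoints were not scored in dead embryos.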

A short description of test [9]: Tanguay_ZF_120hpf_BRAI_legacy: (Legacy) Oregon State University Tanguay Lab 120 Hour Post-fertilization zebrafish Assay for Brain Malformation (AID 2283641). The gist of the method: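 Tropical 5D wild-type zebrafish embryos exposed statically until 120 hpf at 28C, 0.64% DMSO final, sealed and dark. Brain malformation scored present/absent by brightfield at 120 hpf; dead embryos excluded. Trimethyltin chloride 5uM positive control.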

Test [10] in a line: Tanguay_ZF_120hpf_SOMI_legacy: (Legacy) Oregon State University Tanguay Lab 120 Hour Post-fertilization zebrafish Assay for Somite Malformation (AID 2283647). The gist of the method: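 Dechorionated Tropical 5D wild-type zebrafish embryos, one per well from 6 hpf, statically exposed at 28C to 120 hpf in 0.64% DMSO; somite malformation scored present/absent by brightfield; trimethyltin 5 uM positive control; dead embryos not scored.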

For the compound `CS(=O)(=O)OCCCCOS(C)(=O)=O`, the compound was called inactive in test [1], in [2], in test [4], in test [5], in test [6] and in [7]. In addition, the compound was classed as inactive in test [8], in [9] and in test [10]. For the same compound, the AC50 in test [3] was 38.7 µM (active).
